Among all 2,400 compounds or so, about 360 (15%) were called active. Only a sample is shown. Entries with a potency or affinity are not part of this list. Values without a mark were called inactive.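 The calls were made as follows: active = viability falls under 70% at one or more tested concentrations, taken as toxicity; inactive = viability stays over 70% at every dose.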
Assay: HeLa cell cytotoxicity, dose response, cytotoxicity control for MgcRacGAP inhibitor project (AID 624300);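 also: 100% = median of untreated control wells on the same plate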
Details: CellTiter-Glo luminescence, 24 h; series mostly up to 100 µM; viability: at the top concentration

SMILES | viability [%]
Nc1ccc(N2CCOCC2)c(Cl)c1 | 102
CC(=Nc1ccc(O)cc1)c1sc2ccccc2c1O | 112
Oc1ccc(N=Cc2cc(Br)c(N3CCOCC3)o2)cc1 | 103
COc1ccccc1Nc1n[nH]c(=S)s1 | 92.9
O=C(Cn1c(C(=O)NCc2ccco2)cc2sccc21)c1ccccc1 | 93.1
COc1ccc(C=NNC(=O)c2cc(C)oc2C)cc1O | 81
Cc1nonc1C(=O)N/N=C/c1ccc(O)c(O)c1 | 91.9
Cc1c(C(=O)N/N=C/c2ccc(O)cc2)sc(=S)n1C | 106
Oc1cc(O)c2c(c1)O[C@H](c1ccc(O)c(O)c1)[C@H](O)C2 | 102
CCOC(=O)c1c(OCC)[nH]c2c1cc(O)c1ccccc12 | 98.7
c1coc(CSSCc2ccco2)c1 | 105
COc1cc(/C=N/n2nnnc2N)ccc1O | 93.9
Cc1cc(C)cc(NC(=O)C(NCCN2CCOCC2)c2ccccc2)c1 (stereo unspecified) | 94.9
CN=c1scc(C)n1/N=C/c1cc(Br)c(O)c(OC)c1 | 93.5
Cc1cc(O)ccc1N/C=C1\CCCC1=O | 90.5
O=c1oc2cc(O)ccc2c2oc3cc(O)ccc3c12 | 98.3
CN(C)/C=C/c1oc2ccc(O)cc2c1[N+](=O)[O-] | 94.5
CC(C)COc1ccc(N)cc1OCC(C)C | 104
Nc1cc2c([N+](=O)[O-])cccc2o1 | 95.3
COc1cc(Sc2ccc(C)cc2)c(OC)cc1N | 94.1
COc1ccc(NCCC(O)c2ccc(Cl)cc2)cc1 (stereo unspecified) | 106
COc1ccc(NC2CCCN(C(=O)COc3ccc(C(C)=O)cc3)C2)cc1 (stereo unspecified) | 100
S=c1[nH]nc(-c2ccncc2)n1/N=C/c1ccccc1 | 100
COc1ccc(N2CCN(C(=O)c3ccc(Br)o3)CC2)cc1 | 105

SMILES | viability [%]
O=[N+]([O-])c1ccc(C2CC(c3ccccc3)=Nc3ccccc3S2)cc1 (stereo unspecified) | 85.2
CCOC1=C/C(=C/c2c(N)n3nc(S(=O)(=O)CC)sc3nc2=O)C=CC1=O | 108
COc1ccc(OC(=O)c2cc(S(=O)(=O)N3CCCC3)ccc2Cl)cc1 | 97
O=C(Cn1c(C(=O)NCC2CCCO2)cc2sccc21)c1ccccc1 (stereo unspecified) | 93.5
CCOc1cc(/C=N\NC(=O)CC(=O)NCCc2ccccc2)ccc1O | 101
CS(=O)(=O)c1ccc2c(c1)sc1nc(=O)c(/C=C3/C=CC(=O)C(O)=C3)c(N)n12 | 94.4
O=C(NCCNCC(O)COc1ccc(O)cc1)N1CCOCC1 (stereo unspecified) | 109
COc1ccc(NCC(O)COc2ccc(C(C)(C)C)cc2)cc1 (stereo unspecified) | 100
CCCCN(C)C(=O)C1CCN(Cc2ccc(OCc3ccccc3)cc2)CC1 | 90.2
C#CCOc1ccccc1CNC1CCN(Cc2ccccc2)CC1 | 97.2
O=C(Cc1coc2cc(O)ccc12)NNC(=O)c1ccc(Br)s1 | 111
CCc1ccc(CNc2ccc(N3CCN(C(C)=O)CC3)cc2)cc1 | 99.8
COc1cc(N=Nc2ccc(C)cc2S(N)(=O)=O)c(C)cc1N | 94.5
COc1cc(/C=N/NC(=O)CCNC(=O)c2ccccc2Cl)ccc1O | 97.2
COc1cc(/C=C/C(=O)OCC(=O)Nc2ccc3c(c2)OCCO3)ccc1O | 115
CN(c1ccc(O)cc1)c1nc(-c2cccnc2)cs1 | 98.8
Oc1ccc(-c2csc(NCc3ccco3)n2)cc1 | 110
COc1ccc(N)cc1NC(=O)CN1CCOCC1 | 92.2
CC/C(=N\O)c1ccc(O)c(OC)c1 | 99.7
CC(C(=O)N(C)Cc1ccccc1)N1CCN(C/C=C/c2ccccc2)CC1 (stereo unspecified) | 93.8
COc1ccc(N2CCN(C(=O)CCCn3c(=O)c4cccn4c4cccnc43)CC2)cc1 | 96
COc1cccc(CN2CCN(Cc3cc(OC)c(OC)c(OC)c3)CC2)c1OC | 100
Nc1c(Cl)ncnc1N/N=C/c1ccc(O)cc1 | 108
Oc1ccc(/C=N/Nc2nccnc2Cl)c(O)c1 | 97.6

SMILES | viability [%]
CCOc1cc(/C=N/Nc2ncnc(Cl)c2N)ccc1O | 87
COc1cc(/C(C)=N/NC(=O)C(O)(c2ccccc2)c2ccccc2)ccc1O | 96.5
Cc1nc(C/C(=N\N)c2ccc(O)cc2O)cs1 | 98
O=C1CC(SC(=S)C2CCCC2=O)C(=O)N1 (stereo unspecified) | 100
Cc1ccc(SCCN2CCN(Cc3ccccc3)CC2)cc1 | 92.2
CC(CN1CCN(Cc2ccccc2)CC1)c1ccccc1 (stereo unspecified) | 98.4
CC(=O)c1c(Nc2ccc3c(c2)OCCO3)oc(C)cc1=O | 102
CC(=O)N1CCN(c2ccc(N)cc2)CC1 | 104
Oc1ccc(/C=N/n2cc(-c3ccccc3)[nH]c2=S)cc1 | 97.2
Nc1ccc(C(=O)N/N=C/c2ccc(N3CCOCC3)s2)cc1 | 105
CN(c1ccccc1)c1ccc(/C=N/N2CCOCC2)cc1 | 106
Oc1ccc(-c2csc(Nc3cccnc3)n2)cc1 | 91
Oc1ccc(-c2csc(Nc3ncccn3)n2)cc1 | 100
C#CCOCCOCCOCCNc1nc(N2CCN(C(=O)[C@H](CCCCN)n3cc([C@@H](N)C(C)CC)nn3)CC2)nc(N2CCN(C(=O)[C@H](CCCCN)n3cc([C@@H](N)CC(C)C)nn3)CC2)n1 (stereo partly specified) | 101
Cc1ccc(N2CC(C(=O)Nc3ccc(N(C)C)cc3)CC2=O)cc1C (stereo unspecified) | 94.4
O=C(O)c1ccc(S(=O)(=O)c2ccc3c(c2)C(=O)N(NC(=O)c2cccnc2)C3=O)cc1 | 102
O=C(O)c1cccc2cccc(-c3c4ccc(=O)c(O)c-4oc4c(O)c(O)ccc34)c12 | 97.2
Cc1cc(=O)oc2c(O)c(O)ccc12 | 87.6
CC(C(=O)NCC(=O)Nc1ccc(F)c(F)c1F)N1CCN(c2ccc(O)cc2)CC1 (stereo unspecified) | 107
Cc1cc(C(=O)c2cnc(/N=C/N(C)C)s2)cc(C)c1O | 94.2
COc1cc(/C=N/NC(=O)C(=O)N2CCCC2)ccc1O | 103
Oc1ccc(Br)cc1C=Nc1ccc2[nH]ncc2c1 | 90.4
Oc1ccccc1/C=N/n1c(-c2ccccc2)n[nH]c1=S | 104
O=[N+]([O-])c1cccc(/C=N/n2c(-c3cccnc3)n[nH]c2=S)c1 | 98.9

SMILES | viability [%]
CCN(c1ccccc1)S(=O)(=O)c1ccc(OC)c(NC(=O)CNCCc2ccccc2)c1 | 94.7
CCOC(=O)CCNC(C)C1COc2ccccc2O1 (stereo unspecified) | 102
O=C(COC(=O)c1c2c(nc3ccccc13)/C(=C/c1ccco1)CC2)NC1CCCC1 | 89.1
CC(C)c1ccc(NC(=O)CNCC(c2ccccc2)N(C)C)cc1 (stereo unspecified) | 98.1
COC(C(=O)N/N=C(\C)CC(=O)Nc1ccc(N(C)C)cc1)c1ccccc1 (stereo unspecified) | 106
COc1cc(N=Nc2c(C)n(C)n(-c3ccccc3)c2=O)ccc1N | 95.7
Oc1ccc(/C=N/N=C/c2ccc(O)cc2)cc1 | 102
COc1cccc(OC)c1OCCCCN1CCCC1 | 102
Cc1cccn2c(NCc3ccc4c(c3)OCO4)c(-c3ccc(O)cc3)nc12 | 98.5
C/C(CC(=O)Nc1ccc(N(C)C)cc1)=N\NC(=O)c1ccc([N+](=O)[O-])cc1Cl | 103
Cc1cc(/C=C(\C#N)C(=O)N2CCCCC2)cc(C)c1O | 94.2
COc1ccc(N2C(=O)CC(Nc3ccc(N4CCOCC4)cc3)C2=O)c(OC)c1 (stereo unspecified) | 106
CN1C=CC(=CC=C2C=CC(=O)C=C2)C=C1 | 93.8
COc1cc(/C=C/C(=O)OC(C)C(=O)Nc2c(C)n(C)n(-c3ccccc3)c2=O)ccc1O (stereo unspecified) | 99.9
COc1cc(/C=N/NC(=O)c2nnn(-c3nonc3N)c2C(C)C)ccc1O | 96.8
CCN1CCN(CCOc2ccc(Br)cc2C)CC1 | 95.3
COc1ccccc1-c1cn[nH]c1-c1ccc(O)cc1O | 104
COc1ccc(-c2cn[nH]c2-c2ccc(O)cc2O)cc1 | 101
CN1CCN(Cc2coc3c(Cl)cc(Cl)cc3c2=O)CC1 | 101
CN1C(=O)C2C(c3ccc(N(C)C)cc3)=NN(Cc3ccccc3)C2C1=O (stereo unspecified) | 97
CC(C(=O)Nc1ccc2c(c1)OCO2)N1CCN(C)CC1 (stereo unspecified) | 101
CCN(CC)CCn1c2ccccc2c(=O)c2c(O)ccc(O)c21 | 93
CCN(CC)CCCNCC(=O)Nc1cc(C)on1 | 105
COc1ccc(-n2c(=O)c3c4c(sc3n3c(=S)[nH]nc23)CCCC4)cc1 | 96.4

SMILES | viability [%]
c1cc2c(cc1CNc1ccc(N3CCOCC3)cc1)OCO2 | 99.3
COc1cc(/C=N/n2c(C3CCCCC3)n[nH]c2=S)ccc1O | 89.1
CN1CCN(/N=C/c2nc(-c3ccc(Cl)cc3)n3ccccc23)CC1 | 98.7
Oc1ccc(N2CCN(C(c3cccs3)c3nnnn3CCc3ccccc3)CC2)cc1 (stereo unspecified) | 107
Cc1ccc(NC(=O)CCC(=O)N/N=C/c2ccc(O)cc2)cc1 | 102
Cn1cccc1CC(=O)N/N=C/C=C/c1ccco1 | 102
Cc1ccc(Nc2n[nH]c(=S)s2)c(C)c1 | 96.7
O=C(CNC1CC1)Nc1cc(C(F)(F)F)ccc1Cl | 90.3
CCC1=NN2C(=N)/C(=C\c3ccc(SCc4ccco4)o3)C(=O)N=C2S1 | 97.1
CCOc1cc(/C=N/NC(=O)c2ccccc2OCc2ccc(F)cc2)ccc1O | 82.5
O=C(COc1ccccc1[N+](=O)[O-])N/N=C/c1ccc(O)cc1 | 106
O=C(N/N=C/c1ccc(O)c(O)c1)c1cccc(S(=O)(=O)N2CCCCC2)c1 | 91.9
CCOC(=O)Nc1ccc(OC(=O)Oc2ccc(NC(=O)OCC)cc2)cc1 | 103
CC(=O)Nc1ccc(OC(=O)c2cc3ccccc3oc2=O)cc1 | 112
C=CCc1cc(C=Nc2ccc(N3CCOCC3)cc2)cc(OCC)c1O | 103
CCc1nnc(N/N=C/c2c(C)[nH]c3ccccc23)n1N | 88.7
CCN1CCN(C(C)C(=O)NC2CCCCC2)CC1 (stereo unspecified) | 100
C/C(=N/Nc1ccc(C(=O)O)cc1)c1ccc2c(c1)Nc1ccccc1S2 | 103
C/C(=N\NC(=O)c1ccccc1F)c1ccc2c(c1)Nc1ccccc1S2 | 87.5
N#CC1=C(S)N(c2ccccc2)C2(CCCCC2)NC1=O | 96.7

Source: PubChem BioAssay AID624300 (Southern Research Specialized Biocontainment Screening …, 2012)
